Experimental data taken from the supplement of paper PMC10646978.
± gives the standard deviation.

Legend:
Settings in all cases: modulator concentration 10 µM
[1] = test system: RAW-Dual (murine macrophage reporter line); experiment: NF-kB reporter (SEAP) activity fold change vs agonist alone; higher = enhanced NF-kB activity
Summary of the method: (§1)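 Compound reached 10 μM final in each well by pin transfer, onto RAW-Dual murine macrophage reporter cells seeded at 50 000 per well in 384-well plates. After 1 hour at 37 °C, the cells were stimulated overnight with a PRR agonist. SEAP in the supernatant was read with QUANTI-Blue at 620 nm absorbance for NF-κB, and Lucia luciferase was read with QUANTI-Luc luminescence for IRF. Each signal was turned into fold change against the mean agonist-only control on the same plate, and two replicate plates were averaged with propagated errors.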

[2] = test system: RAW-Dual (murine macrophage reporter line); experiment: IRF reporter (Lucia luciferase) activity fold change vs agonist alone; higher = enhanced IRF activity
Summary of the method: as §1

[3] = test system: RAW-Dual (murine macrophage reporter line); experiment: viability score (confluency relative to resting cells, overnight) (fraction); higher = more viable, active = viable (0.7 or more)
Summary of the method: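 RAW-Dual macrophages in 384-well plates were incubated overnight with compound, final concentration 10 μM. Confluency images from IncuCyte were processed in IncuCyte software into two masks covering all imaged wells. The viability score is each well's confluency relative to resting cells, and a compound met the cutoff when both masks exceeded 70% of resting cells.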

[4] = agonist: CpG ODN 1826 0.5 ug/mL

Row | Structure (SMILES) | NF-kB reporter [1, 4] | NF-kB reporter ([1]; agonist: LPS 0.1 ug/mL) | NF-kB reporter ([1]; agonist: MPLA […]) | IRF reporter ([2]; agonist: 3'3'-cGAMP 10 ug/mL) | IRF reporter ([2]; agonist: LPS 0.1 ug/mL) | IRF reporter ([2]; agonist: MPLA […]) | viability score [3]
1 | CC1=NN(C(=O)CCCc2ccccc2)C(O)(c2ccc(Cl)cc2)C1 (configuration not stated) | 0.923 ± 0.1 | 1 ± 0.13 | 1.02 ± 0.049 | 0.899 ± 0.2 | 1.1 ± 0.065 | 1.13 ± 0.15 | 0.999 (active)
2 | Cl.O=C1c2cccc3c2[C@H](CCC3)CN1[C@@H]1CN2CCC1CC2 | 1.03 ± 0.17 | 0.655 ± 0.053 | 0.823 ± 0.11 | 0.582 ± 0.022 | 0.918 ± 0.17 | 0.987 ± 0.12 | 0.974 (active)
3 | O=c1[nH]cc(F)c(=O)[nH]1 | 1.48 ± 0.29 | 0.887 ± 0.21 | 1 ± 0.059 | 1.1 ± 0.059 | 1.33 ± 0.18 | 1.01 ± 0.17 | 0.735 (active)
4 | CCCCCCOc1ccc(OC(=O)c2ccc(OC)cc2)cc1 | 0.826 ± 0.073 | 0.856 ± 0.072 | 0.913 ± 0.089 | 0.95 ± 0.037 | 1.37 ± 0.21 | 1.62 ± 0.26 | 1.04 (active)
5 | CNC(=O)c1cc(Oc2ccc(NC(=O)Nc3ccc(Cl)c(C(F)(F)F)c3)cc2)ccn1.Cc1ccc(S(=O)(=O)O)cc1 | 0.448 ± 0.038 | 0.8 ± 0.048 | 0.791 ± 0.072 | 0.246 ± 0.019 | 0.575 ± 0.047 | 0.513 ± 0.069 | 1.01 (active)
6 | Cc1cc(=O)n(CC(=O)N2CCC(c3ccccc3F)S(=O)(=O)CC2)cn1 (configuration not stated) | 1.01 ± 0.06 | 1.07 ± 0.084 | 0.953 ± 0.09 | 1 ± 0.063 | 1.12 ± 0.081 | 1.04 ± 0.091 | 1 (active)
